Read-out in assay [1]: Vascular cell adhesion molecule 1 (VCAM1), VCAM1 (gene 7412)
The experiment in a line: BSK_hDFCGF_VCAM1: BioMAP Diversity Plus: hDFCGF Assay for Vascular cell adhesion molecule 1 (VCAM1) Biomarker Activity (AID 2283065).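 For AC50: VCAM-1 protein level quantified by ELISA after 24 h chemical exposure.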 The settings on record: primary human foreskin fibroblasts; actives raise or lower the signal. The gist of the method: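 ELISA readout of VCAM-1 on human dermal fibroblast primary cultures, 24 h after chemical exposure. Gain or loss of signal fitted in both directions against DMSO baseline.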

Read-out in assay [2]: Plasminogen activator inhibitor-1 (PAI1), SERPINE1 (gene 5054)
The experiment in a line: BSK_hDFCGF_PAI1: BioMAP Diversity Plus: hDFCGF Assay for Plasminogen activator inhibitor-1 (PAI1) Biomarker Activity (AID 2283066). The note with it: primary human foreskin fibroblasts; actives raise or lower the signal. Put shortly: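 PAI-1 levels in human dermal foreskin fibroblasts were quantified by ELISA 24 h after dosing, with gain or loss analysed against DMSO. Overt cytotoxicity was checked by sulforhodamine B total-protein staining in parallel cultures.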

Read-out in assay [3]: Intercellular Adhesion Molecule 1 (ICAM1), ICAM1 (gene 3383)
Kind of assay: BSK_KF3CT_ICAM1: BioMAP Diversity Plus: KF3CT Assay for Intercellular Adhesion Molecule 1 (ICAM1) Biomarker Activity (AID 2283067). The settings on record: primary human keratinocytes with fibroblasts; actives raise or lower the signal. The gist of the method: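 Cell-surface ICAM-1 was measured by ELISA 24 h after dosing primary human skin keratinocytes co-cultured with fibroblasts. Parallel SRB staining tracked overt cytotoxicity. Gain or loss of signal was fitted relative to DMSO.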

Read-out in assay [4]: Interferon-gamma inducible Protein 10 (IP10), CXCL10 (gene 3627)
The experiment in a line: BSK_KF3CT_IP10: BioMAP Diversity Plus: KF3CT Assay for Interferon-gamma inducible Protein 10 (IP10) Biomarker Activity (AID 2283068). The settings on record: primary human keratinocytes with fibroblasts; actives raise or lower the signal. Put shortly: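 Human keratinocyte plus foreskin fibroblast primary co-culture exposed to test chemical for 24 h; IP-10 measured by ELISA. Concentration-response fitted bidirectionally against DMSO control as baseline.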

Assay [5] in a line: BSK_KF3CT_SRB: Viability Assessment in the BioMAP Diversity Plus: KF3CT Assay (AID 2283069).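 Note: read 24 h after compound addition.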 The note with it: primary human keratinocytes with fibroblasts. The gist of the method:
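Overt cytotoxicity is assessed as total protein by sulforhodamine B staining in parallel human skin co-cultures at 24 h after dosing. DMSO serves as negative control and baseline.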

Read-out in assay [6]: Interleukin-1 alpha (IL1a), IL1A (gene 3552)
Kind of assay: BSK_KF3CT_IL1a: BioMAP Diversity Plus: KF3CT Assay for Interleukin-1 alpha (IL1a) Biomarker Activity (AID 2283070). The note with it: primary human keratinocytes with fibroblasts; actives raise or lower the signal. Put shortly:
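Readout is IL-1a level by ELISA, compared bidirectionally with DMSO as baseline. Cells: human keratinocytes co-cultured with foreskin fibroblasts, harvested 24 h post-dose.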

Read-out in assay [7]: TIMP metallopeptidase inhibitor 2 (TIMP2), TIMP2 (gene 7077)
Kind of assay: BSK_KF3CT_TIMP2: BioMAP Diversity Plus: KF3CT Assay for TIMP metallopeptidase inhibitor 2 (TIMP2) Biomarker Activity (AID 2283071). The settings on record: primary human keratinocytes with fibroblasts; actives raise or lower the signal. The gist of the method: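 TIMP-2 measured by ELISA at 24 h in human keratinocyte/fibroblast primary co-cultures exposed to chemicals. Both increases and decreases were fitted against DMSO. Parallel cultures were stained with SRB for total protein as an overt-cytotoxicity check.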

Read-out in assay [8]: Transforming growth factor beta 1 (TGFb1), TGFB1 (gene 7040)
The experiment in a line: BSK_KF3CT_TGFb1: BioMAP Diversity Plus: KF3CT Assay for Transforming growth factor beta 1 (TGFb1) Biomarker Activity (AID 2283072). The note with it: primary human keratinocytes with fibroblasts; actives raise or lower the signal. The gist of the method:
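ELISA quantifies TGF-b1 at 24 h post-dose in a primary human skin co-culture of keratinocytes and fibroblasts, with gain or loss judged against DMSO. Parallel SRB total-protein staining flags overt cytotoxicity.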

Read-out in assay [9]: C-C motif chemokine 2 (Homo sapiens) (UniProt P13500)
The experiment in a line: BSK_KF3CT_MCP1: BioMAP Diversity Plus: KF3CT Assay for Monocyte Chemoattractant Protein 1 (MCP1/CCL2) Biomarker Activity (AID 2283073). The note with it: primary human keratinocytes with fibroblasts; actives raise or lower the signal. Put shortly:
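ELISA read-out of MCP-1, 24 h post-dose, in primary human skin keratinocytes co-cultured with fibroblasts. Parallel SRB staining monitors cytotoxicity; changes fitted both directions relative to DMSO.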

Read-out in assay [10]: Matrix Metallopeptidase 9 (MMP9), MMP9 (gene 4318)
Kind of assay: BSK_KF3CT_MMP9: BioMAP Diversity Plus: KF3CT Assay for Matrix Metallopeptidase 9 (MMP9) Biomarker Activity (AID 2283074).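 For AC50: MMP9 protein level quantified by ELISA in the co-culture.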 The settings on record: primary human keratinocytes with fibroblasts; actives raise or lower the signal. Put shortly:
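Values come from bidirectional fitting relative to DMSO of MMP-9 levels, which were measured by ELISA. Measurements were taken 24 h after chemical dosing of a keratinocyte and foreskin fibroblast co-culture.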

Calls of active or inactive are those of the source. Rule for the calls: active = hit-call score of the fitted dose curve at least 0.9, where 1 is the maximum; inactive = score below 0.9.

For 14 molecules, outcome and AC50 results are on record in PubChem BioAssay (EPA / NIEHS).

As a reminder, the AC50 is the concentration giving half of the maximal activity seen.

Turning to `CN(C)C(=O)NC1(c2ccccc2)CCN(CCC[C@]2(c3ccc(Cl)c(Cl)c3)CCCN(C(=O)c3ccccc3)C2)CC1`, the outcome in [1], in [2], in assay [3], in [4], in [5] and in assay [6] was inactive. Further, the outcome in assay [7], in [8], in assay [9] and in [10] was inactive.

Take `S=c1[nH]c2ccccc2s1`: the outcome in [1], in assay [2], in assay [3], in [4], in assay [5] and in [6] was inactive. Besides, the result in assay [7], in assay [8], in assay [9] and in assay [10] was inactive.

`CN(C)CCCN(C)CCCN(C)C`: the outcome in [1], in [2], in assay [3], in [4], in assay [5] and in [6] was inactive. Further, the result in assay [7], in assay [8], in assay [9] and in assay [10] was inactive.

Consider `COc1ccc(OC(F)(F)F)cc1CN[C@H]1CCCN[C@H]1c1ccccc1`, for which the result in [1], in [2], in assay [3], in assay [4], in assay [5] and in assay [6] was inactive. Moreover, the result in assay [7], in assay [8], in [9] and in [10] was inactive.

For `O=C1NC(=O)C(c2ccccc2)(c2ccccc2)N1`, the outcome in assay [1], in [2], in [3], in assay [4], in assay [5] and in assay [6] was inactive. Moreover, the result in assay [7], in assay [8], in [9] and in assay [10] was inactive.

As to `CCc1nc(N)nc(N)c1-c1ccc(Cl)cc1`, the outcome in [1], in assay [2], in [3], in [4], in assay [5] and in assay [6] was inactive. Moreover, the outcome in assay [7], in [8], in assay [9] and in [10] was inactive.

`NC1CCCCC1`: the outcome in assay [1], in [2], in assay [3], in assay [4], in assay [5] and in assay [6] was inactive. The outcome in [7], in assay [8], in assay [9] and in assay [10] was inactive.

Take `C=CCc1ccc(OC)c(OC)c1`: the outcome in assay [1], in [2], in [3], in assay [4], in assay [5] and in assay [6] was inactive. Also, the outcome in assay [7], in assay [8], in assay [9] and in [10] was inactive.

With `O=Cc1ccccc1C=O`, the result in assay [1], in [2], in assay [3], in assay [4], in assay [5] and in assay [6] was inactive. Besides, the result in assay [7], in assay [8], in assay [9] and in assay [10] was inactive.

As to `NC(=Nc1ccccc1)Nc1ccccc1`, the result in assay [1], in [2], in assay [3], in [4], in [5] and in assay [6] was inactive. Besides, the result in assay [7], in assay [8], in assay [9] and in assay [10] was inactive.

As to `O=NO`, the result in assay [1], in assay [2], in assay [3], in assay [4], in [5] and in assay [6] was inactive. The outcome in [7], in assay [8], in assay [9] and in assay [10] was inactive.

Regarding `COc1ccc(C(=O)Nc2nc3ccccc3c(NCc3ccccc3)c2C#N)cc1`, the result in [1], in [2], in assay [3], in assay [4], in assay [5] and in [6] was inactive. The result in [7], in [8], in assay [9] and in assay [10] was inactive.

Turning to `Oc1ccc(O)cc1`, the AC50 in [1] was 13.5 µM (active); in [2], 14.7 µM (active); in assay [3], 6.66 µM (active); in assay [4], 20 µM (active); in assay [10] it was 20 µM (active). Besides, the result in assay [5], in assay [6], in assay [7], in [8] and in assay [9] was inactive.

Regarding `CCCCC(CC)COP(=O)(OCC(CC)CCCC)OCC(CC)CCCC` (stereo not given), the outcome in assay [1], in [2], in assay [3], in assay [4], in [5] and in assay [6] was inactive. Besides, the outcome in assay [7], in assay [8], in assay [9] and in assay [10] was inactive.
